TDP1 cell CPT: DT40-hTDP1 cell growth loss with CPT; Potency, µM (top dose mostly 46.2 µM), without a hit: top-dose activity change, negative = growth inhibition, usual class: inhibitors; 420,000 tested, 12% active; AID 686979; chicken DT40 Tdp1-/-;hTDP1 cells + 20 nM CPT, ATP luminescence, 48 h; note: potency is the fitted concentration of half-maximal effect; nearly all actives have a fitted effect of over 55% in size
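Chicken DT40 Tdp1-/- cells complemented with human TDP1, 400 cells/well, exposed to compounds plus 20 nM camptothecin for at least 48 h at 37 C; viability read as ATP content by CellTiter-Glo luminescence.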
IL-1B inflam inh: blocks inflammasome-driven IL-1 beta release | THP-1 LPS/ATP IL-1B secretion, AlphaLISA, 16 h; active compounds read low | activity change, % at 57.5 µM | 360,000 tested, 4.7% active; in the data active = activity change below about -50%; inconclusive = mostly about -30% to -49%
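THP-1 cells pretreated 1 hr with compounds (up to 57.5 uM final), then stimulated with LPS (250 ng/mL final) plus ATP (1.25 mM final); secreted IL-1B measured by AlphaLISA after 16 hr, decreased signal indicating inhibition.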
RORgamma inh: ROR gamma (mouse) transcription inhibition; P51450; Drosophila S2 Gal4-RORgamma UAS-luciferase reporter, 20 h; Potency, µM (highest dose often 53.6 µM), inactives show top-dose activity change, negative = inhibition, usual class: inhibitors; 310,000 tested, 5.4% active; AID 2551; note: potency is the fitted concentration of half-maximal effect; nearly all actives have a fitted effect of over 60% in size
Target sequence (P51450 whole entry, looked up, the tested form may be a part): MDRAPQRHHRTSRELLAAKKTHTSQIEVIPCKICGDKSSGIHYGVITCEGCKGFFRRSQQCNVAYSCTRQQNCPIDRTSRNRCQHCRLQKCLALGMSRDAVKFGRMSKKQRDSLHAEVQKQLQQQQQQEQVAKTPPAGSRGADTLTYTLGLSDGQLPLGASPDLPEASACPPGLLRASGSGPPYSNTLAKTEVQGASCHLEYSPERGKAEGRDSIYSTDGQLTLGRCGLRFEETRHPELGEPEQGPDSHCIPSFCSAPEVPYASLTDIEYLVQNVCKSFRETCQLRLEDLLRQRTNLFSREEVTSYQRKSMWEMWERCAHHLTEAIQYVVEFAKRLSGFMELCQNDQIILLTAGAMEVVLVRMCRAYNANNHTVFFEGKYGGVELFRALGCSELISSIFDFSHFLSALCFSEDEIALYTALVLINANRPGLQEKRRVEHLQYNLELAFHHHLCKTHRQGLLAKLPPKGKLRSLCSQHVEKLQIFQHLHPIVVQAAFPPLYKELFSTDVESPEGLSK
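Stable Schneider cell line, Gal4 DNA-binding domain fused to ROR gamma, UAS-luciferase. Cmpd 1 hr RT → CuSO4 700 uM final → 20 hr RT → luciferase reagent 10 min → luminescence.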
Gal4-VP16 FLuc: Gal4-VP16 reporter inhibition counter-screen; Potency, µM (highest dose often 53.6 µM), for inactives: at the highest dose activity, negative = inhibition, hits mostly inhibitors; Drosophila S2 Gal4-VP16 UAS-luciferase, luminescence, 20 h; 310,000 tested, 3.5% active;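 note: Gal4-VP16 expression switched on by copper sulfate through the metallothionein promoter; potency is the fitted concentration of half-maximal effect; nearly all actives have a fitted effect of over 50% in size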
DT40 TDP1 no CPT: qHTS for Inhibitors of human tyrosyl-DNA phosphodiesterase 1 (TDP1): qHTS in cells in absence of CPT; Potency, µM (doses to about 46.2 µM), without a hit: at the highest dose activity change, negative = growth inhibition, actives largely listed as inhibitors; 420,000 tested, 15% active; DT40 Tdp1-/- hTDP1 cells, no CPT, ATP luminescence, 48 h; note: potency is the fitted concentration of half-maximal effect; nearly all actives have a fitted effect of over 55% in size
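Seeded 400 DT40-hTDP1 cells/well (vehicle DMSO, no 20 nM CPT); pinned compounds; ≥48 hr at 37 °C; CellTiter-Glo luminescence as viability measure.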
LDHA inh: inhibitors of human lactate dehydrogenase A | P00338 | 480,000 tested, 0.15% active | purified LDHA, NADH/diaphorase-resazurin fluorescence; active compounds read low | AID 1347041 | activity change, % (values are at about 110 or 230 µM); in the data active = activity change below about -30%; inconclusive = mostly about -25% to -30%;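 note: plate controls were DMSO wells for no effect and wells without enzyme for full effect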
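Enzyme activity of human lactate dehydrogenase 5 (2 nM; 0.06 mM NADH, 0.2 mM pyruvate, 5 min, RT) is measured via a resazurin/diaphorase fluorescence readout of residual NADH.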
The depositor's hits bear a star; ! = not confirmed by another sample; [ ] = remark or other dose. The list is not random: actives were taken first. Their share in the collection is about 18%. Unless noted, calls come from the whole dose curve; as a rule, active = well fitted curve in the direction sought with a large enough effect; inconclusive = small, poorly fitted or top-dose-only effect, or another doubt; inactive = no such curve, though single readings can be large; an effect the other way counts as inactive or inconclusive. Unless noted, % is set by controls: 0 for no effect and ±100 for the full control effect.

Results for Nn1c(Cc2cccc3ccccc23)n[nH]c1=S ?
TDP1 cell CPT: -20%; IL-1B inflam inh: -3; RORgamma inh: inconclusive; Gal4-VP16 FLuc: 7%; DT40 TDP1 no CPT: -21%; LDHA inh: -3

How did Cc1ccc2c(c1)C(c1ccccc1)=NCC(=O)N2C do in these assays?
TDP1 cell CPT: -15%; IL-1B inflam inh: 0; DT40 TDP1 no CPT: -21%; LDHA inh: 2

How did O=C(N/N=C/c1c(O)n(CCc2ccccc2)c(=O)[nH]c1=O)c1ccccc1O do in these assays?
TDP1 cell CPT: -26%; IL-1B inflam inh: 29; RORgamma inh: inconclusive; Gal4-VP16 FLuc: -1%; DT40 TDP1 no CPT: -20%; LDHA inh: -3

What do the screens show for `Cc1ccc(S(=O)(=O)N[C@@H](CCCCN)C(=O)CCl)cc1`?
TDP1 cell CPT: 8.4µM*!; IL-1B inflam inh: -11; RORgamma inh: inconclusive; Gal4-VP16 FLuc: -21%; DT40 TDP1 no CPT: 8.4µM*!; LDHA inh: -3

What do the screens show for `CCc1ccc([C@H]2[C@@H]3C(=O)C[C@@H]4C(=O)N(C5CCCCC5)C(=O)[C@@H]4[C@@H]3CN2S(=O)(=O)c2ccc(C)cc2)cc1`?
TDP1 cell CPT: inconclusive; IL-1B inflam inh: inconclusive; DT40 TDP1 no CPT: inconclusive; LDHA inh: -5

Results for CC(=O)NC1CCSC1=O (stereo unspecified) ?
TDP1 cell CPT: 8%[21.1 µM]; DT40 TDP1 no CPT: 0%[21.1 µM]

How did CCN(CC)Cc1cc(Nc2ccnc3cc(Cl)ccc23)ccc1O do in these assays?
TDP1 cell CPT: 16µM*!; IL-1B inflam inh: -77*!; RORgamma inh: 2%; Gal4-VP16 FLuc: -5%; DT40 TDP1 no CPT: 23µM*!; LDHA inh: -4

What do the screens show for `COC(=O)c1ccccc1C(=O)c1ccc(OCCN2CCCCC2)cc1`?
TDP1 cell CPT: inconclusive; RORgamma inh: -9%; Gal4-VP16 FLuc: -7%; DT40 TDP1 no CPT: -28%

What do the screens show for `COc1ccc(CNCCc2ccc(Cl)cc2)cc1`?
LDHA inh: -2

Results for O=C(NCc1ccc2c(c1)CCN2C(=O)c1ccccc1)Nc1cccc(C(F)(F)F)c1 ?
TDP1 cell CPT: 15µM*; DT40 TDP1 no CPT: inconclusive; LDHA inh: -7

How did CCN(CC)CCCNC(=O)c1c(O)c2ccccc2n(Cc2ccccc2)c1=O do in these assays?
TDP1 cell CPT: 18µM*; IL-1B inflam inh: -29; RORgamma inh: -9%; Gal4-VP16 FLuc: -4%; DT40 TDP1 no CPT: 23µM*; LDHA inh: 12

Results for O=C1NC(=S)N(c2ccccc2)C(=O)/C1=C/c1ccco1 ?
TDP1 cell CPT: inconclusive; IL-1B inflam inh: 1; RORgamma inh: -1%; Gal4-VP16 FLuc: -2%; DT40 TDP1 no CPT: inconclusive; LDHA inh: -18

Results for Cc1cccc(-n2c(/C=C\c3cccc(Br)c3)nc3ccccc3c2=O)c1 ?
TDP1 cell CPT: inconclusive; DT40 TDP1 no CPT: inconclusive; LDHA inh: -8

Results for Cc1c(C(=O)C(=O)N2CCOCC2)c2ccccc2n1Cc1ccccc1 ?
TDP1 cell CPT: 11%; IL-1B inflam inh: -1; RORgamma inh: 21%; Gal4-VP16 FLuc: 14%; DT40 TDP1 no CPT: 0%; LDHA inh: 1

Results for Cc1ccsc1C(=O)C1CCCN(Cc2ccc(-n3cccn3)cc2)C1 (stereo unspecified) ?
TDP1 cell CPT: 21µM*; IL-1B inflam inh: -16; RORgamma inh: 33%; Gal4-VP16 FLuc: 0%; DT40 TDP1 no CPT: 15µM*; LDHA inh: 1

Results for COc1ccc(Nc2nc(N3CCN(C)CC3)nc3ccccc23)c(OC)c1 ?
TDP1 cell CPT: inconclusive; IL-1B inflam inh: inconclusive; RORgamma inh: -4%; Gal4-VP16 FLuc: -15%; DT40 TDP1 no CPT: inconclusive; LDHA inh: 0

Results for OC(CNCCc1c[nH]c2ccccc12)c1ccccc1 (stereo unspecified) ?
TDP1 cell CPT: -12%; IL-1B inflam inh: -57*; RORgamma inh: 0%; Gal4-VP16 FLuc: 1%; DT40 TDP1 no CPT: -14%; LDHA inh: -6

How did Cc1ccc(O)c(C(=O)c2cc(C(=O)NCc3ccccc3)c(=O)n(Cc3ccccc3)c2)c1 do in these assays?
TDP1 cell CPT: 7.3µM*; IL-1B inflam inh: -30; RORgamma inh: 21%; Gal4-VP16 FLuc: -3%; DT40 TDP1 no CPT: 12µM*; LDHA inh: 3

What do the screens show for `CCCc1nc2ccccc2c(=O)n1-c1ccccc1OC`?
TDP1 cell CPT: inconclusive; IL-1B inflam inh: 5; RORgamma inh: 33%; Gal4-VP16 FLuc: 0%; DT40 TDP1 no CPT: 21µM*; LDHA inh: 3

How did CC1=C[C@@H]2c3cccc4[nH]cc(c34)C[C@H]2N(C)C1 do in these assays?
TDP1 cell CPT: inconclusive; IL-1B inflam inh: -1; RORgamma inh: -19%; Gal4-VP16 FLuc: -12%; DT40 TDP1 no CPT: inconclusive; LDHA inh: 1

Results for COC(=O)C1=C(c2ccc(F)cc2F)C[C@@H]2CC[C@H]1N2C(=O)N1CCC(O)CC1 ?
TDP1 cell CPT: 11%; IL-1B inflam inh: 30; DT40 TDP1 no CPT: -13%; LDHA inh: -1

How did Brc1ccc2c(c1)C(OC1CN3CCC1CC3)c1ccccc1CS2 (stereo unspecified) do in these assays?
TDP1 cell CPT: 13µM*; IL-1B inflam inh: -80*; RORgamma inh: inconclusive; Gal4-VP16 FLuc: inconclusive; DT40 TDP1 no CPT: 5.2µM*; LDHA inh: 0

Results for O=[N+]([O-])c1ccc(N2CCC(O)CC2)c2ccncc12 ?
LDHA inh: 35

Results for CCn1cc(C(=O)NC2CCC(C)CC2)c2ccccc21 (stereo unspecified) ?
LDHA inh: 16

How did Cc1ccc(Cn2nnnc2CN2CCC(n3nnc4cc(C(F)(F)F)ccc43)CC2)cc1 do in these assays?
TDP1 cell CPT: inconclusive; IL-1B inflam inh: inconclusive; RORgamma inh: -18%; Gal4-VP16 FLuc: -24%; DT40 TDP1 no CPT: 21µM*; LDHA inh: -8

Results for Cc1occc1C(=O)Nc1ccccc1 ?
RORgamma inh: 35%; Gal4-VP16 FLuc: 4%

What do the screens show for `CCN(CC)P(c1n(C)cc[n+]1C)N(CC)CC`?
TDP1 cell CPT: inconclusive; IL-1B inflam inh: 15; RORgamma inh: 4%; Gal4-VP16 FLuc: -8%; DT40 TDP1 no CPT: 23µM*; LDHA inh: -15

Results for CN(C)C(=O)Oc1ccnc2cc(Cl)ccc12 ?
TDP1 cell CPT: 7%; IL-1B inflam inh: -73*; RORgamma inh: 8%; Gal4-VP16 FLuc: -18%; DT40 TDP1 no CPT: inconclusive; LDHA inh: -11

Results for C/C(=C\c1cn(C)c2ccccc12)[N+](=O)[O-] ?
LDHA inh: 32

How did CCC1(C)CC(C(N)=S)CCO1 (stereo unspecified) do in these assays?
TDP1 cell CPT: 18µM*; IL-1B inflam inh: -8; RORgamma inh: -4%; Gal4-VP16 FLuc: -1%; DT40 TDP1 no CPT: 21µM*; LDHA inh: -2
